Here are results for 39 compounds from PubChem BioAssay (NCATS).

Results filed as inconclusive are left out. A number with no mark means an inactive call. Activity calls are given as the source filed them. Calls come from the whole dose curve.

Assay [1] can be described thus: Primary qHTS for Huh7 cytotoxicity: counterscreen for inhibitors of MERS-S pseudotyped particle cell entry (AID 1479147).
Assay [2] is described as follows: Primary qHTS for inhibitors of MERS-S pseudo-typed particle cell entry (AID 1479149). Note: nearly all actives have a fitted effect of over 60% in size. Note: potency is the fitted concentration of half-maximal effect. For orientation: Quantitative high-throughput screening tests each substance at several concentrations.
A short description of assay [3]: Primary qHTS for Vero E6 cytotoxicity: counterscreen for inhibitors of SARS-S pseudo-typed particle cell entry (AID 1479150).
A short description of assay [4]: Primary qHTS for inhibitors of SARS-S pseudo-typed particle cell entry (AID 1479145). Note: nearly all actives have a fitted effect of over 45% in size.

`CCS(=O)(=O)CCn1c([N+](=O)[O-])cnc1C`: the Potency entry in assay [1], in assay [2] and in assay [3] was “inactive” throughout.
Consider `CC(C)[C@H](N)C(=O)OCC(CO)OCn1cnc2c(=O)[nH]c(N)nc21` (some centres not stated), for which the Potency result in assay [1], in assay [2] and in assay [3] was “inactive” in each case.
`Cc1cc2c(cc1S(N)(=O)=O)S(=O)(=O)CCC2`: the Potency result in assay [4], in assay [1] and in assay [3] was “inactive” throughout.
`CCCCC(CC)CN1CN(CC(CC)CCCC)CC(C)(N)C1` (configuration not stated): the Potency entry in assay [1], in assay [2] and in assay [3] was “inactive” each time.
Turning to `CC(=O)Nc1ccc(C(=O)O)cc1`, the Potency entry in assay [4], in assay [1] and in assay [3] was “inactive” in each case.
As for `C[C@H](NC(CCc1ccccc1)C(=O)O)C(=O)N1CCC[C@H]1C(=O)O` (some centres not stated), the Potency entry in assay [4], in assay [1] and in assay [3] was “inactive” throughout.
Consider `CC(C)[C@H](N)C(=O)OCCOCn1cnc2c(=O)[nH]c(N)nc21`, for which the Potency result in assay [1], in assay [2] and in assay [3] was “inactive” each time.
Consider `CN1[C@@H]2CC[C@H]1CC(OC(c1ccccc1)c1ccccc1)C2` (some centres not stated), for which the Potency entry in assay [1] and in assay [3] was “inactive” each time. The Potency in assay [2] is 14.1 µM (active).
Turning to `CO[C@@H]1[C@@H](OC(N)=O)[C@@H](O)[C@H](Oc2ccc3c(O)c(NC(=O)c4ccc(O)c(CC=C(C)C)c4)c(=O)oc3c2C)OC1(C)C`, the Potency entry in assay [4], in assay [1] and in assay [3] was “inactive” in each case.
As to `CCn1cc(C(=O)O)c(=O)c2cnc(N3CCNCC3)nc21`, the Potency result in assay [1], in assay [2] and in assay [3] was “inactive” each time.
Consider `c1ccc2c(c1)CCCC2C1=NCCN1` (configuration not stated), for which the Potency entry in assay [1], in assay [2] and in assay [3] was “inactive” throughout.
With `CC(=O)N(CC(O)CO)c1c(I)c(C(=O)NCC(O)CO)c(I)c(C(=O)NCC(O)CO)c1I` (configuration not stated), the Potency entry in assay [1], in assay [2] and in assay [3] was “inactive” in each case.
With `CC(C)CN(C[C@@H](OP(=O)(O)O)[C@H](Cc1ccccc1)NC(=O)O[C@H]1CCOC1)S(=O)(=O)c1ccc(N)cc1`, the Potency entry in assay [1], in assay [2] and in assay [3] was “inactive” throughout.
`Oc1ccccc1`: the Potency entry in assay [1], in assay [2] and in assay [3] was “inactive” each time.
`O=C(NC(Cc1cc(=O)[nH]c2ccccc12)C(=O)O)c1ccc(Cl)cc1` (configuration not stated): the Potency entry in assay [1], in assay [2] and in assay [3] was “inactive” throughout.
Regarding `NC[C@H]1O[C@H](O[C@H]2[C@H](O)[C@@H](O[C@H]3O[C@H](CO)[C@@H](O)[C@H](N)[C@H]3O)[C@H](N)C[C@@H]2N)[C@H](O)[C@@H](O)[C@@H]1O`, the outcome in assay [1], in assay [2] and in assay [3] was “inactive [at 5.34 µM]” throughout.
Regarding `Cc1ccc(C(C)C)cc2c(C)ccc1-2`, the Potency entry in assay [1], in assay [2] and in assay [3] was “inactive” each time.
With `COC(=O)c1ccc(O)cc1`, the Potency entry in assay [1], in assay [2] and in assay [3] was “inactive” throughout.
As to `CO/N=C(/C(=O)N[C@@H]1C(=O)N2C(C(=O)OCOC(=O)C(C)(C)C)=C(C)CS[C@H]12)c1csc(N)n1`, the Potency result in assay [1], in assay [2] and in assay [3] was “inactive” in each case.
`CCCCCCCCCCCC(=O)[O][Sn]([CH2]CCC)([CH2]CCC)[O]C(=O)CCCCCCCCCCC`: the Potency result in assay [1], in assay [2] and in assay [3] was “inactive” in each case.
As to `O=C(/C=C/c1ccccc1)OCc1ccccc1`, the Potency entry in assay [1], in assay [2] and in assay [3] was “inactive” each time.
Consider `OCc1ccc(Cl)cc1Cl`, for which the Potency entry in assay [1], in assay [2] and in assay [3] was “inactive” in each case.
For the compound `C[C@H]1O[C@@H](n2cc(F)c(=O)[nH]c2=O)[C@H](O)[C@@H]1O`, the Potency entry in assay [1], in assay [2] and in assay [3] was “inactive” throughout.
Regarding `Cc1cc(O)cc2c1O[C@](C)(CCC[C@H](C)CCC[C@H](C)CCCC(C)C)CC2`, the Potency entry in assay [1], in assay [2] and in assay [3] was “inactive” each time.
Consider `NCc1ccc(S(N)(=O)=O)cc1`, for which the Potency result in assay [1], in assay [2] and in assay [3] was “inactive” each time.
As to `C/C=C1\[C@H]2C=C(C)C[C@]1(N)c1ccc(=O)[nH]c1C2`, the Potency entry in assay [1], in assay [2] and in assay [3] was “inactive” throughout.
For `Cc1c(C(=O)O)c(O)cc2c1C(=O)c1c(O)c([C@@H]3O[C@H](CO)[C@@H](O)[C@H](O)[C@H]3O)c(O)c(O)c1C2=O`, the Potency entry in assay [1], in assay [2] and in assay [3] was “inactive” throughout.
For `CC(=O)Nc1ccc(S(=O)(=O)Nc2cc(C)on2)cc1`, the Potency result in assay [1], in assay [2] and in assay [3] was “inactive” each time.
For `COC(=O)C1=C(C)NC(C)=C(C(=O)OCC(C)=O)C1c1ccccc1[N+](=O)[O-]` (configuration not stated), the Potency result in assay [1], in assay [2] and in assay [3] was “inactive” throughout.
On to `CC[C@H](C)C(=O)O[C@H]1C[C@H](O)C=C2C=C[C@H](C)[C@H](CC[C@@H](O)C[C@@H](O)CC(=O)O)[C@H]21`, for which the Potency entry in assay [1], in assay [2] and in assay [3] was “inactive” in each case.
With `CN1C(C(=O)Nc2ccccn2)=C(O)c2sccc2S1(=O)=O`, the Potency result in assay [1], in assay [2] and in assay [3] was “inactive” throughout.
Turning to `C[C@@H]1CN(c2c(F)c(F)c3c(=O)c(C(=O)O)cn(C4CC4)c3c2F)C[C@H](C)N1`, the Potency entry in assay [1], in assay [2] and in assay [3] was “inactive” each time.
With `COc1cc(C(=O)NS(=O)(=O)c2ccccc2C)ccc1Cc1cn(C)c2ccc(NC(=O)OC3CCCC3)cc12`, the Potency result in assay [1], in assay [2] and in assay [3] was “inactive” throughout.
On to `CCOC(=O)C1=C(COCCN)NC(C)=C(C(=O)OC)C1c1ccccc1Cl` (configuration not stated), for which the Potency entry in assay [1], in assay [2] and in assay [3] was “inactive” each time.
In the case of `CCN1CC(CCN2CCOCC2)C(c2ccccc2)(c2ccccc2)C1=O` (configuration not stated), the Potency result in assay [1], in assay [2] and in assay [3] was “inactive” each time.
In the case of `CCOCCn1c(C2CCN(CCc3ccc(C(C)(C)C(=O)O)cc3)CC2)nc2ccccc21`, the Potency result in assay [1], in assay [2] and in assay [3] was “inactive” each time.
Take `NS(=O)(=O)c1cc(Cl)c(Cl)c(S(N)(=O)=O)c1`: the Potency result in assay [1], in assay [2] and in assay [3] was “inactive” each time.
As for `CC(C)Cc1ccc(CC(=O)O)cc1`, the Potency result in assay [1], in assay [2] and in assay [3] was “inactive” each time.
Consider `CC(=O)[C@H]1CC[C@H]2[C@@H]3C[C@H](C)C4=CC(=O)CC[C@]4(C)[C@H]3[C@@H](O)C[C@]12C`, for which the Potency result in assay [1], in assay [2] and in assay [3] was “inactive” throughout.
